Laboratory results taken from PubChem BioAssay (NCI).
Compounds without any hit were thinned out: in the full panel of roughly 79,000, 15% have a hit. Rule as the data show it: active = growth inhibition above about 70%; inactive = the rest.

What was measured:
[1] = NCI Yeast Anticancer Drug Screen. Data for the rad50 strain (AID 155);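 also: 0% = growth of vehicle-only cultures of the same strain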; conditions: S. cerevisiae rad50 strain growth inhibition; at 50.0 µM; active compounds read high
In short: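 Vehicle-treated cultures provide the reference for the growth inhibition reported for compound-exposed, repair-deficient yeast.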

[2] = NCI Yeast Anticancer Drug Screen. Data for the mec2-1 strain (AID 157); conditions: S. cerevisiae mec2-1 strain, at 50.0 µM, active compounds read high
In short: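 Each compound was tested on mec2-1 yeast, a strain altered in DNA damage repair or cell cycle control. Growth inhibition is reported relative to vehicle.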

[3] = NCI Yeast Anticancer Drug Screen. Data for the mlh1 rad18 strain (AID 175); conditions: S. cerevisiae mlh1 rad18 strain growth inhibition; at 50.0 µM; active compounds read high
In short: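 Inhibition values reflect reduced growth of mutant yeast versus vehicle-treated controls following compound exposure; the mutations affect DNA damage repair.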

Measured: growth inhibition

COc1ccc2ccccc2c1/C=N/N1CCCCC1
inactive: [1] 32.3% | [2] 19.6% | [3] 1.05%

O=C(O)C1(c2ccc(Cl)cc2)CCCC1
inactive: [1] 12.1% | [2] 8.75% | [3] 60.6%

S=C1SCN(Cc2ccccc2)CN1Cc1ccccc1
inactive: [1] -10.1% | [2] -26.1% | [3] -13.3%

Oc1ccccc1C=NCC1CCC(CN=Cc2ccccc2O)CC1 (stereo unspecified)
inactive: [1] 8.85% | [2] 13.1% | [3] 21%

Cc1ccc(CNc2ccc(F)cc2)cc1
inactive: [1] 29.9% | [2] 28.9% | [3] 19.8%

C[n+]1ccccc1/C=C/c1cccc(O)c1
inactive: [1] 14% | [2] -19.9% | [3] 17.8%

CCCCN1CCNCC1
inactive: [1] 10.1% | [2] -1.95% | [3] -2.55%

COC(=O)CCNCc1ccccc1
inactive: [1] -7.25% | [2] -41.6% | [3] 10.4%

C=CCOc1cccc(OCC=C)c1C
inactive: [1] -14.9% | [2] -20% | [3] -3.9%

CCOC(=O)C(C#N)N=Nc1ccccc1 (stereo unspecified)
inactive: [1] 10.2% | [2] -7% | [3] 10.2%

CC(CN1CCCC1)C(O)(Cc1ccccc1)c1ccccc1 (stereo unspecified)
inactive: [1] -0.05% | [2] -2.7% | [3] -4.15%

Cc1ccc(NC(=S)N(C)C)cc1C
inactive: [1] -2.7% | [2] -26.3% | [3] 1.1%

CCCCCCCCCCCCOc1ccc(C)cc1
inactive: [1] 5.45% | [2] -25% | [3] 5.3%

COc1ccc(/C=C(\C#N)c2ccc(C)cc2)cc1OC
inactive: [1] 50.4% | [2] 52.8% | [3] 38.1%

O=C(/C=N/O)Nc1cc(Cl)ccc1Cl
inactive: [1] 17.6% | [2] 15.4% | [3] 17.3%

O=C1Nc2ccccc2CCc2ccccc21
inactive: [1] -18.1% | [2] -34.3% | [3] -7.2%

COc1ccc(C(C(N)=O)N2CCCC2)cc1 (stereo unspecified)
inactive: [1] 1% | [2] -19.6% | [3] 16.6%

COc1ccc(-c2cc(=O)c3c(C)cc(O)cc3o2)cc1
inactive: [1] -9.4% | [2] -16.1% | [3] 37.9%

CCOC(=O)C1CCC(C(=O)OCC)N1c1ccc(C=O)cc1 (stereo unspecified)
inactive: [1] 16.1% | [2] -18.1% | [3] -3.45%

O=c1oc(/C=C/c2ccccc2)nc2cc(Cl)ccc12
inactive: [1] 19.6% | [2] 10.1% | [3] 10.4%

CCn1c(C)nc2cc(S(=O)(=O)CS(C)(=O)=O)ccc21
inactive: [1] 17% | [2] -12.8% | [3] 19.8%

Cc1ccc(-c2nc3cc(Cl)ccc3c(=O)o2)cc1
inactive: [1] 14.6% | [2] -11.3% | [3] 6.3%

CC(=O)CC(=O)N1CCN(C(=O)CC(C)=O)CC1
inactive: [1] -16.9% | [2] -16.8% | [3] -23.3%

CC(=O)CCN(Cc1ccccc1)Cc1ccccc1
inactive: [1] 1.7% | [2] -1.95% | [3] 22.4%

COc1ccc(NC(=S)Nc2ccccn2)cc1
inactive: [1] -9.3% | [2] -12.3% | [3] 0.65%

Cc1cc(CSC(=N)N)c(C)cc1CSC(=N)N
inactive: [1] -12.1% | [2] -39.6% | [3] -7.5%

CCC(=O)CC1CCCC(CC(=O)CC)N1C (stereo unspecified)
inactive: [1] -4.6% | [2] -2.55% | [3] 17.6%

CCOc1ccc(N2C(=O)C3C4c5ccccc5C(c5ccccc54)C3C2=O)cc1 (stereo unspecified)
inactive: [1] 27% | [2] 6.45% | [3] 29%

CC1CCN(c2ccc([N+](=O)[O-])cc2)CC1
inactive: [1] -17.6% | [2] -29.9% | [3] -9.05%

S=C(S)NC1CCCCCCCCCCC1
inactive: [1] 45.8% | [2] 23.8% | [3] 39%

O=C(O)/C=C/C(=O)Nc1cc(Cl)c(Cl)cc1Cl
inactive: [1] -11.3% | [2] -3.25% | [3] -10.9%

C[N+]12CCC34c5ccccc5NC3C3C(CC(=O)[O-])OCC=C(C1)C3CC42 (stereo unspecified)
inactive: [1] -7.55% | [2] -45% | [3] -31%
